What was measured:
Experiment in all cases: PBM binding z-score (relative to random genomic background probes); higher = stronger binding; sequences stand for … in GC…GCGATTGACAGCGTAGAATGAAGG
[1] = test system: FXR:RXRa (NR concentration 270 nM, RXRa partner concentration 90 nM)
Method in brief: (§1)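 For binding z-scores, the reference was random background probes on custom Agilent 4×180K protein-binding microarrays. These arrays were incubated 1 h with ligand-free nuclear receptor dimers in PBS pH 7.4, 2% milk, 0.02% Triton X-100, 1 mM DTT, 0.2 mg/mL BSA and 0.4 mg/ml salmon testes DNA. Fluorescence was scanned after antibody detection of each partner (one per run) and regression-normalized.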

[2] = test system: LXRa:RXRa (NR concentration 270 nM, RXRa partner concentration 90 nM)
Method in brief: as §1

[3] = test system: LXRa homodimer (NR concentration 270 nM)
Method in brief: as §1

[4] = test system: LXRb:RXRa (NR concentration 270 nM, RXRa partner concentration 90 nM)
Method in brief: as §1

[5] = test system: PPARa:RXRa (NR concentration 270 nM, RXRa partner concentration 90 nM)
Method in brief: as §1

[6] = test system: PPARg:RXRa (NR concentration 180 nM, RXRa partner concentration 90 nM)
Method in brief: as §1

[7] = test system: PPARg:RXRa 270nM:90nM, anti-RXR (NR concentration 270 nM, RXRa partner concentration 90 nM)
Method in brief: as §1

[8] = test system: PPARg:RXRa 30nM:10nM, anti-RXR (NR concentration 30 nM, RXRa partner concentration 10 nM)
Method in brief: as §1

[9] = test system: PPARg:RXRa 90nM:30nM, anti-RXR (NR concentration 90 nM, RXRa partner concentration 30 nM)
Method in brief: as §1

Row | Sequence | PBM binding z-score [1] | PBM binding z-score [2] | PBM binding z-score [3] | PBM binding z-score [4] | PBM binding z-score [5] | PBM binding z-score [6] | PBM binding z-score [7] | PBM binding z-score [8] | PBM binding z-score [9]
1 | CCGTGTAGGTTACGAGGGGGCATTCAGTGCGAAT | 2.88 | 7.45 | 2.37 | 6.73 | 3.56 | 2.16 | 3.34 | 1.52 | 2.52
2 | TCGAGTAGGTTACGGAGGCATTCAGGGATGAAGA | 0.282 | 0.497 | -0.597 | 0.121 | 1.57 | 1.39 | 1.81 | 1.08 | 1.75
3 | CCGAGTAGATTACGAGGGGGCATTCAGTGCGAAT | 0.841 | 2.24 | 0.791 | 3.36 | 1.75 | 0.167 | 0.849 | 0.0804 | 0.742
4 | TCGAGTAGGTTACGGGGGCAGTCAGGGATGAAGA | 2.28 | 2.27 | 0.393 | 4.55 | 3.63 | 4.99 | 5.02 | 2.93 | 4.41
5 | TCGAGTAGGTTACGGGGGCATTGAGGGATGAAGA | 2.37 | 2.69 | 0.404 | 4.67 | 4.31 | 6.35 | 5.59 | 3.59 | 5.05
6 | TCGAGTAGGTTACGGGGGCATTCATGGATGAAGA | 2.37 | 2.82 | 0.637 | 4.75 | 4.29 | 6.11 | 5.78 | 3.34 | 4.94
7 | CTATGTTGGTTAAGGGGGTCATTCAGTTTGAAAG | 4.6 | 4.68 | 3.82 | 6.28 | 5.26 | 4.14 | 5.2 | 2.97 | 4.57
8 | CCGAGTAGGTTACGAGGGGGCATTCCGTGCGAAT | 2.81 | 7.17 | 1.62 | 6.21 | 3.36 | 1.77 | 2.96 | 0.628 | 1.69
9 | CCGAGTAAGTTACGAGGGGGCATTCAGTGCGAAT | 0.776 | 3.84 | 0.71 | 3.69 | 1.99 | -0.0159 | 1.15 | 0.0165 | 0.85
10 | CTATGTAGGTTAAGGGGGTCATTCGGTTTGAAAG | 5.21 | 4.84 | 2.94 | 6.16 | 6.15 | 8.47 | 7.83 | 6.21 | 7.86
11 | TCGAGTAGGTTACAGGGGCATTCAGGGATGAAGA | 0.886 | 1.08 | 0.219 | 1.68 | 2.44 | 2.7 | 2.87 | 1.73 | 2.71
12 | CTATGTCGGTTAAGGGGGTCATTCAGTTTGAAAG | 4.86 | 5.24 | 4.38 | 6.42 | 5.65 | 5.4 | 6.26 | 3.98 | 5.7
13 | CTATGTAGGTTAAGCGGGTCATTCAGTTTGAAAG | 2.56 | 2.59 | 0.655 | 2.56 | 4.84 | 5.97 | 5.57 | 2.6 | 4.53
14 | CTATGTAGGTTAAGTGGGTCATTCAGTTTGAAAG | 1.59 | 2.35 | 0.645 | 2.29 | 4.58 | 5.98 | 5.61 | 2.89 | 4.9
15 | TCCAGTAGGTTACGGGGGCATTCAGGGATGAAGA | 3.09 | 3.47 | 1.18 | 5.7 | 4.68 | 7.15 | 6.28 | 5.22 | 6.53
16 | CTATATAGGTTAAGGGGGTCATTCAGTTTGAAAG | 6.35 | 5.57 | 2.95 | 6.48 | 6.33 | 8.85 | 8.04 | 6.09 | 8.09
17 | CTAAGTAGGTTAAGGGGGTCATTCAGTTTGAAAG | 5.01 | 4.96 | 3.1 | 6.08 | 6.01 | 8.37 | 7.83 | 6.33 | 8.16
18 | TCGAGTAGGTTACGGGCGCATTCAGGGATGAAGA | 0.124 | 0.321 | -0.293 | -0.159 | 1.4 | 1.17 | 1.62 | 1.11 | 1.36
19 | CCGAGTAGGTTACGAGGGGGGATTCAGTGCGAAT | 2.34 | 3.82 | 0.79 | 5.43 | 2.99 | 2.52 | 3.71 | 1.57 | 3.4
20 | CCGAGTAGTTTACGAGGGGGCATTCAGTGCGAAT | 1.62 | 4.8 | 0.906 | 4.15 | 2.17 | -0.276 | 1.08 | 0.469 | 1.59
21 | CCGAGCAGGTTACGAGGGGGCATTCAGTGCGAAT | 2.35 | 7.31 | 1.46 | 6.07 | 3.01 | 0.89 | 1.95 | 0.464 | 1.36
22 | TCGAGTAGGTAACGGGGGCATTCAGGGATGAAGA | 1.53 | 1.83 | 0.159 | 4.16 | 3.41 | 4.6 | 4.51 | 2.68 | 3.8
23 | TCGAGTATGTTACGGGGGCATTCAGGGATGAAGA | 2.26 | 2.6 | 0.591 | 4.72 | 2.9 | 1.94 | 3.22 | 2.44 | 3.35
24 | CTCTGTAGGTTAAGGGGGTCATTCAGTTTGAAAG | 5.36 | 5.1 | 3.51 | 6.33 | 5.68 | 6.59 | 6.91 | 4.4 | 6.57
25 | TCGAATAGGTTACGGGGGCATTCAGGGATGAAGA | 3.92 | 3.9 | 1.2 | 5.78 | 5.11 | 5.71 | 5.84 | 4.46 | 5.39
26 | CCGAGTACGTTACGAGGGGGCATTCAGTGCGAAT | 1.3 | 3.11 | 0.927 | 4.03 | 2.23 | 0.00178 | 0.968 | -0.231 | 0.521

Row | Sequence | PBM binding z-score [1] | PBM binding z-score [2] | PBM binding z-score [3] | PBM binding z-score [4] | PBM binding z-score [5] | PBM binding z-score [6] | PBM binding z-score [7] | PBM binding z-score [8] | PBM binding z-score [9]
27 | CCGAGTAGGTTACGAGGGGGCATGCAGTGCGAAT | 1.91 | 6.78 | 0.861 | 5.49 | 3.35 | 2.46 | 3.3 | 0.783 | 2.32
28 | TCGAGTAGGTTACGGGAGCATTCAGGGATGAAGA | 0.293 | 0.0567 | -0.651 | 0.0342 | 1.82 | 1.59 | 2.09 | 1.25 | 1.7
29 | TCGATTAGGTTACGGGGGCATTCAGGGATGAAGA | 3.28 | 3.73 | 1.5 | 5.59 | 4.45 | 5.21 | 5.33 | 4.89 | 5.46
30 | CTATGTAGGGTAAGGGGGTCATTCAGTTTGAAAG | 5.03 | 4.71 | 2.41 | 6.36 | 6.11 | 8.15 | 7.52 | 5 | 7.42
31 | TCGAGTAGGTTTCGGGGGCATTCAGGGATGAAGA | 2.38 | 2.27 | 0.973 | 4.48 | 2.96 | 1.4 | 2.99 | 2.29 | 2.8
32 | TAGAGTAGGTTACGGGGGCATTCAGGGATGAAGA | 2.76 | 3.19 | 1.55 | 5.06 | 4.61 | 7.4 | 6.43 | 4.51 | 5.78
33 | TCGAGTAGGTTACGGGGGCTTTCAGGGATGAAGA | 1.64 | 2.06 | 0.118 | 4.46 | 3.23 | 3.47 | 3.94 | 2.05 | 3.12
34 | CCGAGTGGGTTACGAGGGGGCATTCAGTGCGAAT | 2.73 | 6.93 | 0.977 | 5.8 | 3.08 | 1.75 | 2.54 | 0.567 | 1.74
35 | CCGAGTAGGTTACGAGGGGGCGTTCAGTGCGAAT | 1.13 | 6.33 | 0.912 | 5.52 | 3.11 | 2 | 3.17 | 0.694 | 2.26
36 | CTATGTAGGTTAAGGGGTTCATTCAGTTTGAAAG | 2.03 | 3.21 | 2.34 | 3.8 | 4.75 | 7.11 | 6.53 | 4.01 | 6.09
37 | CCGAGTAGGTGACGAGGGGGCATTCAGTGCGAAT | 1.24 | 3.03 | 0.595 | 4.26 | 3.3 | 2.94 | 3.3 | 0.701 | 2.23
38 | CCGAGTAGCTTACGAGGGGGCATTCAGTGCGAAT | 0.729 | 1.73 | 0.701 | 3.62 | 1.77 | -0.443 | 0.5 | -0.877 | -0.359
39 | TCGAGTAGGGTACGGGGGCATTCAGGGATGAAGA | 2.34 | 2.37 | 0.643 | 4.6 | 3.09 | 4.1 | 4.09 | 3.19 | 3.84
40 | TCGAGTAGGTTACGGGGGCATCCAGGGATGAAGA | 2.12 | 2.55 | 0.293 | 4.73 | 4.35 | 6.04 | 6.05 | 3.04 | 5.24
41 | CCGAGTAGGTTACGAGGAGGCATTCAGTGCGAAT | -0.167 | 4.4 | -0.319 | 0.864 | 1.26 | 0.943 | 1.25 | -0.283 | 0.832
42 | CCGAGTTGGTTACGAGGGGGCATTCAGTGCGAAT | 1.35 | 3.69 | 1.21 | 4.27 | 2.31 | -0.0841 | 0.784 | -0.706 | 0.481
43 | CCGAGTAGGTTACGAGGGGGTATTCAGTGCGAAT | 1.23 | 5.34 | 0.455 | 4.28 | 2.87 | 1.8 | 3.05 | 1.22 | 1.9
44 | CTATGTAGGTTAAGGGGGCCATTCAGTTTGAAAG | 1.41 | 1.83 | 0.578 | 4.2 | 4.65 | 7 | 6.86 | 4.73 | 6.88
45 | CCGAGTAGGTTACGAGGGGGCATTCTGTGCGAAT | 2.88 | 7.2 | 1.77 | 6.24 | 3.38 | 2.22 | 3.46 | 0.457 | 2.35
46 | CCGAGTAGGTTACGAGGGGACATTCAGTGCGAAT | 1.08 | 5.68 | 0.00926 | 3.05 | 1.68 | 2.07 | 2.15 | 0.304 | 1.13
47 | CCGAGTAGGTTACGACGGGGCATTCAGTGCGAAT | -0.0135 | 5.81 | -0.31 | 3.38 | 1.36 | 0.995 | 1.17 | -0.329 | 0.19
48 | CCGAGTAGGTTACGAGGTGGCATTCAGTGCGAAT | 0.103 | 2.1 | -0.445 | 0.601 | 1.61 | 1.79 | 2.03 | 0.157 | 1.16
49 | CCGAGTAGGTTACGAGGGGGCAATCAGTGCGAAT | 2.55 | 6.66 | 0.917 | 6.01 | 3.34 | 2.49 | 3.24 | 0.613 | 2.21
50 | TCGACTAGGTTACGGGGGCATTCAGGGATGAAGA | 2.94 | 2.96 | 1.01 | 5.58 | 4.29 | 6.51 | 5.97 | 4.68 | 5.76
51 | CCGAGTAGGTTCCGAGGGGGCATTCAGTGCGAAT | 0.618 | 1.8 | 1.32 | 4.15 | 2.04 | -0.00423 | 1.42 | 0.548 | 0.958
52 | TCGGGTAGGTTACGGGGGCATTCAGGGATGAAGA | 3.9 | 4.06 | 2.17 | 5.75 | 4.69 | 5.73 | 5.54 | 3.74 | 4.7

Source: the supplement of paper PMC6555819
